The values that follow come from PubChem BioAssay.

Unmarked numbers belong to inactive results. No rule for the calls is given here.

The target of the assay is Pantothenate synthetase (Mycobacterium tuberculosis (strain ATCC 25618 / H37Rv)) (UniProt P9WIL5). As to the kind of experiment: Recombinant Mtb pantothenate synthetase (PanC) inhibitors, coupled enzyme, confirmatory (AID 375).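 Also: 0% = full reaction with vehicle and 100% = no enzyme background.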 The note with it: coupled enzyme assay; at 10 µM, hits give high values.
Sequence of Pantothenate synthetase (Mycobacterium tuberculosis (strain ATCC 25618 / H37Rv)) (P9WIL5 whole entry, looked up): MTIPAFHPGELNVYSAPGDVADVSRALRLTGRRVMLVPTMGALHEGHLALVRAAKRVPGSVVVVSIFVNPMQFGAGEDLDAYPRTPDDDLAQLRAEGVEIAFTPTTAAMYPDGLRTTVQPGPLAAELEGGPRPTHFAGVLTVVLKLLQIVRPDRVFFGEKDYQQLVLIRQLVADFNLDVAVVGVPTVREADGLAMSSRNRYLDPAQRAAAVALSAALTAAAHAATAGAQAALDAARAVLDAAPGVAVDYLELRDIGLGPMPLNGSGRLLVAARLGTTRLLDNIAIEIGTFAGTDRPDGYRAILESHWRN
As usually defined, the inhibition is the share of the control response that was lost under treatment. `COc1ccc(-c2nnc(SCC(=O)N3CCCCC3)o2)cc1OC`: the inhibition was 0%. In the case of `CCCCCCn1c(CN2CCN(Cc3ccccc3)CC2)nc2c1c(=O)n(C)c(=O)n2C` it was 10%; in that of `O=C(Nc1cnccn1)c1cccs1`, 0%; in that of `CCOC(=O)C(NC(=O)CC)(Nc1ccc(S(=O)(=O)Nc2onc(C)c2C)cc1)C(F)(F)F` (stereo not given), 0%. For `CN(C)CCNc1oc(-c2ccccc2F)nc1C#N`, the inhibition is 1%. In the case of `Fc1cccc2sc(Nc3nnc(-c4ccco4)o3)nc12`, the inhibition is 8%. The result for `Cc1cc(NC(=O)Cc2c(F)cccc2Cl)no1` reads 10%. `Cc1c(C)c2ccc(OC3CCCCC3=O)cc2oc1=O` (stereo not given): the inhibition was 2%. In the case of `OC(CCN1CCCCC1)(c1ccccc1)c1ccccc1` it was 3%; in that of `O=C(Nc1ccccc1)N(Cc1cccnc1)Cc1ccco1`, 0%. The result for `CCOCCCNS(=O)(=O)c1ccc2c(c1)oc(=O)n2CC(=O)OCC` reads 8%; that for `Nc1ccc(S(=O)(=O)Nc2ncccn2)cc1`, 6%.

As for `CCOc1ccc(NC(=O)C2CC(=O)N(CC)C(=Nc3ccc4c(c3)OCO4)S2)cc1` (stereo not given), the inhibition was 3%.

Take `COCCNC(=O)CCc1nc(-c2ccccc2)no1`: the inhibition is 0%. Take `CCn1cc(SCC(=O)Nc2cc(C)on2)c2ccccc21`: the inhibition is 0%. As to `COCC(C)NC(=O)NC(=O)c1ccc(Cl)cc1` (stereo not given), the inhibition was 0%. `O=C(Nc1ccc2c(c1)OCO2)c1cncc(Br)c1`: the inhibition was 8%. In the case of `Cc1noc(C)c1COc1cccc(C(=O)Oc2ccc3c(c2)OCO3)c1`, the inhibition was 0%. In the case of `CC(=O)Nc1nc(C)c(-c2csc(Nc3ccc(O)cc3)n2)s1` it was 0%; in that of `Cc1ccccc1CN1CCN(CC(=O)NCc2ccco2)C1=O`, 0%. Turning to `Cn1c(=O)c2c([nH]c(=O)n2C)n(C)c1=O`, the inhibition is 0%. Regarding `CC(C)CCNC(=O)NC(=O)CSc1nnc(-c2ccccc2Br)o1`, the inhibition is 1%.

`C=CCn1c(SCC#N)nc2c(c1=O)C(C)(C)Cc1ccccc1-2`: the inhibition is 0%. On to `CCOC(=O)Nc1ccc2c(CN3C(=O)NC4(CCCC4)C3=O)cc(=O)oc2c1`, for which the inhibition was 2%. In the case of `Cc1ccc(CN2C(=O)CCC2C(=O)NCCCN2CCCC(C)C2)cc1` (stereo not given), the inhibition was 1%. Consider `O=C(CN(Cc1ccco1)C(=O)CNS(=O)(=O)c1ccc(F)cc1)NCCc1ccccc1`, for which the inhibition was 3%. In the case of `Cc1cnc(SCCc2ccncc2)nc1C` it was 2%. The result for `Cc1csc(NC(=O)c2cccc(S(=O)(=O)N3CCCCC3)c2)n1` reads 0%; that for `Fc1cccc2sc(N3CCOCC3)nc12`, 1%. Turning to `CC(C)(C)NC(=O)Nc1ccccc1C(N)=O`, the inhibition is 5%. Turning to `CCn1c(C)c(CCC(=O)O)c(=O)n2nc(-c3ccccc3OC)cc12`, the inhibition was 0%. In the case of `Cn1cc(Br)c(C(=O)NC2CCCCC2)n1`, the inhibition is 4%.

As to `CCc1ccc(NC(=O)C2CC(=O)N(C(C)C)C2)cc1` (stereo not given), the inhibition was 0%. Regarding `O=C(NC1CCCCCC1)C1c2ccccc2C(=O)N1Cc1cccnc1` (stereo not given), the inhibition is 3%. `O=C1c2ccccc2C(=O)N1CNc1ccccc1`: the inhibition is 0%. In the case of `Cc1nc(N)[nH]c(=O)c1CCC(=O)OCC(C)C` it was 0%; in that of `CCOC(=O)c1c(C)n(C)c2c(C)cc(O)c(OC(C)=O)c12`, 0%.

`COCCOC(=O)C1=C(C)N=c2s/c(=C\c3cccs3)c(=O)n2C1c1cccs1` (stereo not given): the inhibition is 1%. As for `COc1ccc(C)cc1NS(=O)(=O)c1ccc(NS(=O)(=O)c2ccc(NC(C)=O)cc2)cc1`, the inhibition was 1%.

Turning to `CS(=O)(=O)N1CCN(c2ccccc2NC(=O)c2cccs2)CC1`, the inhibition was 2%.
